# AI-2 QS mod: Vibrio harveyi AI-2 quorum sensing modulators, primary screen, JMH597 strain, luminescence/OD600 ratio. activity change, % at 7.5 µM. AID 2094, 2009. 300,000 tested, 0.4% active. Vibrio harveyi JMH597 AI-2 luminescence/OD600 ratio, 9 h; hits give low values; strain lacks LuxN and CqsS sensors; 0 = neutral-control median; in the data active = activity change below about -75%, passing the limit was not always enough; inconclusive = no clear call, values can overlap the other calls;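 also: luminescence divided by OD600 gain over 9 h not by final OD600 alone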
# ARNT TACC3 PPI: disruptors of ARNT/TACC3 protein interaction, primary screen, biochemical, AlphaScreen, single concentration. 390,000 tested, 0.66% active. AlphaScreen His-ARNT PAS-B/GST-TACC3 binding, luminescence; TACC3 fragment carries E629A point mutation. inhibition, % at 9.99 µM;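 active = mean inhibition of replicates at least 50% and at least half of replicates each reaching 50%; inconclusive = half or more replicates reach 50% but mean below 50%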;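 also: 0% = complete ARNT plus TACC3 wells and 100% = ARNT alone without TACC3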
# HGIII-sPLA2 inh: human group III sPLA2 inhibitors, primary screen, biochemical, QFRET, BODIPY PC-A2 liposome substrate | Group 3 secretory phospholipase A2 (Homo sapiens), Q9NZ20 | QFRET BODIPY PC-A2 liposome hydrolysis, fluorescence | inhibition, % at 12.2 µM | 370,000 tested, 0.56% active;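 active = inhibition above mean plus 3 SD of compounds lying within the high and low control bounds, cut at about 19% in these data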;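 also: 0% = median of test compound wells and 100% = no enzyme DMSO wells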
# Rin1 Abl inh: inhibitors of Rin1-Abl protein binding, primary screen, biochemical, TR-FRET | inhibition, % at 7.35 µM | 360,000 tested, 0.4% active | Tyrosine-protein kinase ABL1 (Homo sapiens) + Ras and Rab interactor 1 (Homo sapiens), …; in the data active = inhibition above about 5%, passing the limit was not always enough
# Target sequence (P00519 whole entry, looked up): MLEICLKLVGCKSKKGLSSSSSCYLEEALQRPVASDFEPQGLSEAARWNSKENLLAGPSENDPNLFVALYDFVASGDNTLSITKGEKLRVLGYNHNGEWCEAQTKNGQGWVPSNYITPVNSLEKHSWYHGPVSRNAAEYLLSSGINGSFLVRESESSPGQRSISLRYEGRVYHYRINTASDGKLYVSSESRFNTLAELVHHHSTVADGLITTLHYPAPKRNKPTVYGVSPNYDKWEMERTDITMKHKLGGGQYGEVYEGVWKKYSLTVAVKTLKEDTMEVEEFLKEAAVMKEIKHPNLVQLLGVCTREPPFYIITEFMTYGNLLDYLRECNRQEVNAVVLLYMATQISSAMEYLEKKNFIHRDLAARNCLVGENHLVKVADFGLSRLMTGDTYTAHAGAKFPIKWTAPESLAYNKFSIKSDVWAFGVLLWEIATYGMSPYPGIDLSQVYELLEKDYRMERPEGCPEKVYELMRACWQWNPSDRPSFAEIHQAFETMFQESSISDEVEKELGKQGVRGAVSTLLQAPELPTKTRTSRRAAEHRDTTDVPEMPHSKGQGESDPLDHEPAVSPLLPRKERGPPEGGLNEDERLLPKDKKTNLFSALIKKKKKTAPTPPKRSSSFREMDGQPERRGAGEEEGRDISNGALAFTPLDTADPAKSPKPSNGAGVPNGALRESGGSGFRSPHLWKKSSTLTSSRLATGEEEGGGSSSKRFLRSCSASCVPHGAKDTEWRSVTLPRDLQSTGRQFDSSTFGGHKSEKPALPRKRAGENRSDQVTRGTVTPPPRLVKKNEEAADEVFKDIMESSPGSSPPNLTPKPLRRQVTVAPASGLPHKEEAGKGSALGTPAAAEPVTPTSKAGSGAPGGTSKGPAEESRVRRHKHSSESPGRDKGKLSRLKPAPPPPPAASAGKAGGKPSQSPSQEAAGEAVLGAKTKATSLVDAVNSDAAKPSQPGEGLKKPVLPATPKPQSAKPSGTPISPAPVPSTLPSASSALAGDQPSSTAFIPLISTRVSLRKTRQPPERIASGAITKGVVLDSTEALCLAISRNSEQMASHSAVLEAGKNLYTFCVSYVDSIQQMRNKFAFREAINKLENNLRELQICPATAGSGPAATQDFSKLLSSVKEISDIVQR
# Target sequence (Q13671 whole entry, looked up): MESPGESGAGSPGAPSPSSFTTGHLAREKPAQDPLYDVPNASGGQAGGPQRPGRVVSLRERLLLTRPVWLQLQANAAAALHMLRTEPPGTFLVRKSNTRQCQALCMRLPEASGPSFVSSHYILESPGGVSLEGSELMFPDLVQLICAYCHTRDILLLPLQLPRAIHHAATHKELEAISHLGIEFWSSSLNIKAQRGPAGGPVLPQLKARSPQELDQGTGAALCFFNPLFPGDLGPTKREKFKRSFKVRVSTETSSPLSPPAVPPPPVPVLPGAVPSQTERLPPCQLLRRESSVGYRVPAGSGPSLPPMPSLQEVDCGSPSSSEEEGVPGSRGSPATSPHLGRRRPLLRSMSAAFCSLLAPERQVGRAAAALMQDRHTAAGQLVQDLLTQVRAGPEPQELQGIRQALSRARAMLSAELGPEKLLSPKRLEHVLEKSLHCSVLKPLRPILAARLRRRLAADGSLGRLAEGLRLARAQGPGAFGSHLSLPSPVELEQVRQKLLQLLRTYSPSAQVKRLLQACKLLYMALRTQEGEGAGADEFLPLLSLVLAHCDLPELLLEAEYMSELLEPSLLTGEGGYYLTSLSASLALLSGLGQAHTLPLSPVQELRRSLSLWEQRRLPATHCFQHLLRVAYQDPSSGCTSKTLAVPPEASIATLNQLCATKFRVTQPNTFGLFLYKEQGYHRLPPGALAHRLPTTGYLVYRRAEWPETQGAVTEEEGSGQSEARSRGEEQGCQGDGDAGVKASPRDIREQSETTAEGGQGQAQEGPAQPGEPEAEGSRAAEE
# JMH597 growth rt: Vibrio harveyi growth inhibition, confirmation, counter-screen for AI-2 quorum sensing project, JMH597 strain, OD600 absorbance. shares compounds with AI-2 QS mod. 9 h; lacks LuxN and CqsS sensors. growth inhibition, % at 7.5 µM. 750 tested, 1% active. AID 2726, 2010;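 active = every replicate shows growth inhibition above 50%; inconclusive = at least half, but not all, replicates pass that cutoff; inactive = fewer than half of replicates pass it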
# BB721 const-QS lum: luminescence inhibition in constitutive-on V. harveyi, confirmation, counter-screen for LuxS inhibitor project, strain BB721, luminescence readout; shares compounds with AI-2 QS mod; Vibrio harveyi BB721 luminescence, 9 h; inhibition, % at 7.5 µM; 750 tested, 95% active;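 active = inhibition above about 80% in every replicate, not just on average, limit read from the data; inconclusive = at least half of replicates past the limit, but not all; inactive = fewer than half of replicates past the limit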
# BB721 growth: growth inhibition of V. harveyi BB721, confirmation, cytotoxicity control for AI-2 quorum sensing inhibitors, strain BB721, absorbance OD600 | shares compounds with AI-2 QS mod | Vibrio harveyi BB721 growth, 9 h | growth inhibition, % at 7.5 µM | 750 tested, 3% active | AID 2728, 2010;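 active = every replicate shows growth inhibition above 50%; inconclusive = at least half but not all replicates above 50% inhibition; inactive = under half of replicates above 50% inhibition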
# JMH597 AI-2 mod: Vibrio harveyi AI-2 signaling luminescence modulation – JMH597 strain, confirmation | shares compounds with AI-2 QS mod | inhibition, % at 7.5 µM | 750 tested, 97% active | Vibrio harveyi JMH597 AI-2 quorum sensing luminescence, 9 h; luxN and CqsS knockout, AI-2 only;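 active = every replicate shows more than 75% inhibition of signal versus neutral control wells; inconclusive = half to three quarters of replicates exceed 75% inhibition; inactive = fewer than half of replicates exceed 75% inhibition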
# Numbers without * were called inactive; u = inconclusive; x = no result shown. The list is not random: actives were taken first. Their share in the collection is about 1.5%.
SMILES,AI-2 QS mod,ARNT TACC3 PPI,HGIII-sPLA2 inh,Rin1 Abl inh,JMH597 growth rt,BB721 const-QS lum,BB721 growth,JMH597 AI-2 mod
O=C(NCCN1CCOCC1)c1ccc(Cl)c([N+](=O)[O-])c1,u,-3,0,-2,4,-6,-16,5
COc1ccc(NC(=O)N[C@H]2CC[C@@H](CCn3cc(-c4ccc(OC)cc4)nn3)O[C@H]2CO)cc1,x,10,x,x,x,x,x,x
Cc1ccc(O)c(CNc2cnc3ccccc3c2)c1,-97*,10,-25,1,-25,99*,-22,99*
COc1ccc(-c2noc(CCc3ccccc3)n2)cc1,u,-11,-3,-1,26,94*,-27,97*
COc1cccc(OCc2cc(/C=N/Nc3ccc(C(=O)O)cc3)ccc2OC)c1,-84*,11,-1,-2,19,92*,5,95*
N/C(=N\OC(=O)COc1ccc2ccccc2c1)c1cccnc1,-90*,-14,-16,-5,34,98*,-9,99*
O=c1c(Cl)c(Cl)cnn1Cc1nnc(-c2ccc(Cl)cc2)o1,-91*,3,-7,0,-23,98*,22,99*
C[C@@H]1CN([C@H](C)CO)S(=O)(=O)c2ccc(C#Cc3cccc(F)c3)cc2O[C@@H]1CN(C)C(=O)NC1CCCCC1,x,1,x,x,x,x,x,x
O=C1CC(SCCO)C(=O)N1c1ccc(Oc2ccccc2)cc1 (stereo not drawn),-83*,-16,-7,-4,5,91*,13,92*
C[C@H]1CN([C@@H](C)CO)C(=O)c2cc(NC(=O)C3CC3)ccc2O[C@@H]1CN(C)C,x,24,x,x,x,x,x,x
Cc1nnc(SCC(=O)N2CCCC(C(=O)c3ccc(Cl)cc3)C2)o1 (stereo not drawn),25,-4,4,-2,x,x,x,x
O=C(/C=C/c1cccs1)NCc1ccccc1,-90*,7,0,-5,9,97*,5,97*
Cc1ccc(O)c(CNc2ccc(S(=O)(=O)Nc3nccs3)cc2)c1,-89*,4,-25,-3,19,93*,28,95*
C[C@H]1CN([C@@H](C)CO)C(=O)c2cc(NC(=O)CCN3CCOCC3)ccc2O[C@@H]1CN(C)C(=O)Nc1ccc(F)cc1,x,1,x,x,x,x,x,x
CN(C)S(=O)(=O)c1ccc(Cl)c(C(=O)NCC2CCCCC2)c1,17,8,-6,1,x,x,x,x
O=C(NCc1ccccc1)c1cc2ccccc2o1,-86*,-8,-1,1,-11,94*,-4,95*
C[C@@H]1CN([C@H](C)CO)C(=O)Cc2cc(NC(=O)Nc3ccccc3)ccc2O[C@H]1CN(C)S(=O)(=O)c1cccs1,x,4,x,x,x,x,x,x
Cc1ccc(Cn2cc(-c3ccccc3)nn2)cc1,-95*,-7,-2,2,-2,98*,-4,99*
CN(C)C(=O)COc1ncnc2sc(-c3ccccc3)cc12,-84*,-3,0,-3,15,94*,13,97*
Nc1c(O)ccc2c1C(=O)c1ccccc1C2=O,29,x,11,x,x,x,x,x
CC(C)CC(N)c1csc(NC(=O)NCCc2ccccc2)n1 (stereo not drawn),x,x,9,0,x,x,x,x
CC(C)CC(=O)/C=C/n1c(=S)oc2ccccc21,-86*,x,3,2,29,93*,31,93*
O=C(CCn1c(=O)oc2ccccc21)NCCN1CCc2ccccc2C1,6,-5,-3,0,x,x,x,x
C[C@@H]1CN([C@@H](C)CO)C(=O)c2cc(NC(=O)Nc3ccccc3)ccc2O[C@@H](C)CCCCO[C@@H]1CN(C)S(=O)(=O)c1ccc(F)cc1,x,-7,x,x,x,x,x,x
c1ccc(-c2cn(C[C@H]3CC[C@@H]([C@@H]4CC[C@H](Cn5cc(-c6ccccc6)nn5)O4)O3)nn2)cc1,10,-9,5,2,x,x,x,x
SMILES,AI-2 QS mod,ARNT TACC3 PPI,HGIII-sPLA2 inh,Rin1 Abl inh,JMH597 growth rt,BB721 const-QS lum,BB721 growth,JMH597 AI-2 mod
COc1cccc(Oc2cn[nH]c2-c2ccc(O)cc2O)c1,-84*,7,-70,-3,u,98*,u,99*
Cc1cccc(OCCC(=O)Nc2ccc(F)c(Cl)c2)c1,-86*,-16,-18,2,23,94*,32,95*
CC(=O)c1cccc(NC(=O)Cn2cc3c(n2)CCCC3)c1,-89*,-5,9,-2,15,97*,7,98*
C(=C\c1nc(-c2ccccc2)no1)/c1ccccc1,-88*,3,4,-1,11,95*,13,96*
O=c1[nH]c(=O)n(Cc2ccc(Oc3ccccc3)cc2)cc1Br,-86*,x,-15,2,31,93*,20,95*
CCn1cc(CN2CCC(C(=O)Nc3cccc(-c4cccc(F)c4)c3)CC2)cn1,-1,x,-14,1,x,x,x,x
O=C(COc1ccccc1F)Nc1ccc(S(=O)(=O)NCc2ccco2)cc1,-92*,-3,-36,1,29,99*,-12,99*
O=C(NCCc1ccco1)c1cc(COc2cccc(C(F)(F)F)c2)on1,-84*,3,-14,6,31,82*,-195,92*
C[C@H](CO)N1C[C@H](C)[C@@H](CN(C)Cc2ccc(C(F)(F)F)cc2)OCCCC[C@H](C)Oc2ccc(NS(=O)(=O)c3ccc(Cl)cc3)cc2C1=O,x,16,x,x,x,x,x,x
Cc1ccccc1Nc1nc(N)nc(COc2ccc(C#N)cc2)n1,-83*,13,4,1,10,93*,22,96*
CC(C)NC(=O)Nc1ccc2c(c1)C(=O)N([C@H](C)CO)C[C@@H](C)[C@H](CN(C)C)OCCCC[C@@H](C)O2,x,-7,x,x,x,x,x,x
COc1ccc(NC(=O)Cc2nnc(SCC(=O)Nc3ccccc3)n2C)cc1,u,-23,0,1,0,2,0,1
Cc1ccc(CCC(=O)Nc2ccc([N+](=O)[O-])cc2)o1,-91*,x,-15,-4,9,97*,-14,98*
